AmpC inh detg = blocks E. coli AmpC beta-lactamase in detergent assay; P00811; AmpC hydrolysis of nitrocefin, absorbance 480 nm, 0.01% Triton; Potency, µM (doses to about 114 µM), without a hit: at the top dose activity change, negative = inhibition, hits mostly inhibitors; actives 0.041% (n = 370,000); AID 485294;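 further: 0% = no-compound wells and -100% = no-enzyme wells; nearly all actives have a fitted effect of over 25% in size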
Target sequence (P00811 whole entry, looked up): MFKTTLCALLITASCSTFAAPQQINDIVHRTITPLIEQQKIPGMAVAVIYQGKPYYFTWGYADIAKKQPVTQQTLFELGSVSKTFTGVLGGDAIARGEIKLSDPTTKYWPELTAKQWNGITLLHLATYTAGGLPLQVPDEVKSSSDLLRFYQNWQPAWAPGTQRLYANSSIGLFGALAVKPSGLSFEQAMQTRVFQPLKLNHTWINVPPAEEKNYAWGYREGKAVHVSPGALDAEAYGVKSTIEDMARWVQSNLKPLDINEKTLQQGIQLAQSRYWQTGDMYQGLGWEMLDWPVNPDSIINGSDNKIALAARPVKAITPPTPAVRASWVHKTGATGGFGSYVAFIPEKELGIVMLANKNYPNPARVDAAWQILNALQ
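AmpC (5.3 nM in the dispensed reagent) in 20 mM phosphate pH 7.0 with 0.01% (detergent screen) or 0.0001% Triton X-100 was preincubated with compounds for 15 min at room temperature. Nitrocefin was then added from an 800 uM solution, and hydrolysis was followed at 480 nm.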
AmpC no deterg = inhibitors of E. coli AmpC beta-lactamase without detergent | AmpC nitrocefin hydrolysis, absorbance 480 nm, 0.0001% Triton | actives 0.52% (n = 330,000) | P00811 | Potency, µM (series often up to 57.1 µM), inactives show at the top dose activity change, negative = inhibition, hits mostly inhibitors;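 further: plate controls were no compound for no effect and no enzyme for full effect; nearly all actives have a fitted effect of over 20% in size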
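AmpC (5.3 nM in the dispensed reagent) in 20 mM phosphate pH 7.0 with 0.01% (detergent screen) or 0.0001% Triton X-100 was preincubated with compounds for 15 min at room temperature. Nitrocefin was then added from an 800 uM solution, and hydrolysis was followed at 480 nm.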
FBPA Giardia inh = blocks Giardia fructose-bisphosphate aldolase activity. A8B2U2. purified Giardia FBPA. Potency, µM (series often up to 59.6 µM), without a hit: at the top dose activity, negative = inhibition, most hits filed as inhibitors. actives 0.71% (n = 290,000). AID 2451; further: nearly all actives have a fitted effect of over 55% in size
Target sequence (A8B2U2 whole entry, looked up): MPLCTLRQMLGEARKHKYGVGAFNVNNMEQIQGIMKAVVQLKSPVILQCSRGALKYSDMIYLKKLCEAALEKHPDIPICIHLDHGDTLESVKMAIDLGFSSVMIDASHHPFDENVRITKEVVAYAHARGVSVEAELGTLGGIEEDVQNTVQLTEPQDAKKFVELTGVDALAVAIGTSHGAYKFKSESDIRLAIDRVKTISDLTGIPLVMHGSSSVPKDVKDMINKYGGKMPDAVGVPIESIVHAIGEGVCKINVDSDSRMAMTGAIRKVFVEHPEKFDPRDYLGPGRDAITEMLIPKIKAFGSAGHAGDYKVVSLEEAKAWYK
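Giardia FBPA (40 nM reagent) was preincubated 10 min at RT with compound (up to 57.5 uM final), then substrate plus GAPDH/TPI/NAD/arsenate coupling system with diaphorase/resazurin was added; resorufin fluorescence (525/598 nm) was read after 20 min.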
RE007 growth inh = less growth of the S. pombe RE007 Vpr strain; S. pombe RE007 Vpr strain, BacTiter-Glo ATP luminescence, 24 h; actives 0.21% (n = 360,000); Potency, µM (top dose mostly 92.2 µM), inactives show at the top dose activity change, negative = less growth, hits mostly inhibitors; active means well fitted falling curve with a large enough effect; inconclusive means small, poorly fitted or top-dose-only effect; inactive means no such curve, though single readings can be large or run the other way; further: nearly all actives have a fitted effect of over 50% in size
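Fission yeast strain RE007, carrying one chromosomally integrated HIV-1 vpr copy, was seeded at OD 0.01 in PMG+AL medium with 23 nL pinned compound. After 24 h at 30 °C and 99% humidity, viability was read by BacTiter-Glo luminescence.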
Sm TGR inh = inhibitors of Schistosoma mansoni thioredoxin glutathione reductase; Potency, µM (top dose mostly 114 µM), inactives show at the top dose activity change, negative = inhibition, actives largely listed as inhibitors; purified TGR, DTNB reduction, TNB absorbance 405 nm; Q962Y6; AID 485364; actives 3% (n = 360,000); further: nearly all actives have a fitted effect of over 60% in size
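TGR 20 nM + NADPH 100 uM (dispensed conc.), cpd preinc 15 min RT; start with NADPH (500 uM addition) then DTNB (15 mM addition). Kinetic TNB absorbance, 405 nm filter. Four-parameter Hill fit across titration.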
Starred values were filed as active, the others as inactive; ? = inconclusive; / = not tested or not shown. This is a sample that favours compounds with a hit; in the whole collection about 3.4% have one here. Unless noted, the call rests on the fitted dose curve; in most records, active means well fitted curve in the direction sought with a large enough effect; inconclusive means small, poorly fitted or top-dose-only effect, or another doubt; inactive means no such curve, though single readings can be large; an effect the other way counts as inactive or inconclusive. Unless noted, on the % scale 0 is the no-effect control and ±100 the full control effect; potency means the concentration at half of the fitted maximal effect.

SMILES	AmpC inh detg	AmpC no deterg	FBPA Giardia inh	RE007 growth inh	Sm TGR inh
O=C1CC(c2ccc3ccccc3c2)NN1 (stereo not given)	-5.8%	-37.8%	/	6.8%	-10.4%
Cc1ccc(NC(=O)Cn2cccc2)cc1Cl	-6.7%	-24.3%	1.2%	11.3%	31.6µM*
CCOc1ccc(N(CC)C(=O)Cn2cnc3sc(C)c(S(=O)(=O)N4CCN(c5ncccn5)CC4)c3c2=O)cc1	26.9%	/	/	/	-1.9%
Cc1ccc(OCCOc2cccc(C=C3C(=O)NC(=O)NC3=O)c2)cc1	?	-10.3%	8.6%	/	?
C=CCOc1cccc(C2C(C(=O)c3ccco3)=C(O)C(=O)N2CCN2CCOCC2)c1 (stereo not given)	-1.9%	21.2%	-23.6%	3.8%	25.1µM*
O=C(COC(=O)Cn1nc(-c2ccccc2)oc1=O)Nc1ccc(F)cc1	?	-22.1%	/	12.7%	-2.6%
O=C1C2C=CC=CC2=NC(=S)N1CCN1CCC(=C(c2ccc(F)cc2)c2ccc(F)cc2)CC1 (stereo not given)	/	/	-5.5%	/	/
Cc1noc(C)c1C(=O)N1CCN(S(=O)(=O)c2ccc(F)cc2)CC1	-0.3%	-37.1%	3.2%	11.3%	-3.2%
CCOC(=O)C1=C(Cc2ccc(C)cc2)C(=O)c2ccccc2C1=O	-12.3%	-29.5%	3.97µM*	/	8.91µM*
CCN(CC)S(=O)(=O)c1ccc2[nH]c(=O)c3ccccc3c2c1	1.3%	-9.0%	-0.2%	-14.4%	-33.1%
CCCCCSc1nc(N2CCOCC2)c2c(c1C#N)CC(C)(C)OC2	-17.7%	-16.5%	5.4%	0.8%	14.1%
COc1ccc(S(=O)(=O)Cc2ccc(C(=O)NCCCN3CCc4ccccc4C3)o2)cc1	2.1%	34.9%	?	-1.7%	44.7µM*
COc1ccc(C(C)=O)cc1COC(=O)c1ccc2c(c1)OCO2	-11.0%	-24.5%	-0.1%	-7.3%	?
CCc1ccc(NC(=O)N2c3ccccc3Sc3ccccc32)cc1	10.8%	/	/	/	7.7%
C[C@H]1[C@@H](c2ccccc2)Oc2ccc(Cl)cc2S(=O)(=O)N1Cc1ccc(F)cc1F	/	/	/	11.0%	/
O=C1N(Cc2cccnc2)C[C@@H]2C[C@@H](c3ccc4nonc4c3)N3CCC[C@@]123	-3.3%	23.5%	-8.8%	-0.2%	28.2µM*
COc1ccc(N2C(=O)CS(=O)C(c3ccccc3)C2=O)cc1 (stereo not given)	2.4%	-17.7%	0.1%	-6.6%	/
Cc1ccc(C(=O)Nn2c(O)c(C=C3N=c4ccccc4=N3)sc2=S)cc1	?	-20.3%	-2.3%	-6.6%	1.3%
Cc1ccc(/C=C/C(=O)O)cc1S(=O)(=O)N(CCO)CCO	8.9%	-2.5%	22.9%	-5.1%	22.4µM*
Cc1nc(C)c(-c2ccc(SCC(=O)Nc3cccc(F)c3)nn2)s1	2.5%	-1.0%	/	5.9%	-2.9%
Cn1c(COc2ccc(Br)cc2)nnc1SC1CCc2ccccc2C1=O (stereo not given)	-3.8%	-17.1%	17.7µM*	10.3%	?
COc1ccccc1CN1CC(C(=O)N2CCCCCCC2)CCC1=O (stereo not given)	2.5%	42.1%	/	0.7%	-15.5%
OC1(c2ccc(F)cc2)CCNC1 (stereo not given)	0.5%	-3.6%	-0.3%	-5.0%	-19.6%
COC(=O)C1CCN(C2CC(=O)N(c3cc(C)cc(C)c3)C2=O)CC1 (stereo not given)	-10.8%	0.0%	1.3%	35.5µM*	?
COc1ccc(C(=O)NC(=S)Nc2ccc(S(=O)(=O)Nc3cc(C)on3)cc2)cc1OC	3.9%	-47.3%	-16.5%	-13.4%	17.8µM*
SMILES	AmpC inh detg	AmpC no deterg	FBPA Giardia inh	RE007 growth inh	Sm TGR inh
O=[N+]([O-])c1ccc(CSc2nnc(Cc3ccccc3)n2-c2ccc(F)cc2)cc1	2.5%	44.4%	0.8%	16.3%	1.4%
C#CCNC(=O)C1=C[C@H](C2CC2)C[C@H](OCCCCO)O1	10.1%	11.9%	-2.5%	4.4%	44.7µM*
Cc1cccc(-c2nnc(SCC(=O)N3CCCC3)o2)c1	-9.4%	-6.2%	6.7%	12.7%	-3.0%
CCOc1ccc(NC(=O)CC2C(=O)N(c3ccc(OC)cc3)C(=O)N2C2CCCCC2)cc1 (stereo not given)	4.4%	/	/	/	9.1%
CSc1cccc(NS(=O)(=O)c2cccs2)c1	-0.7%	-32.8%	-17.3%	0.1%	-9.0%
CC(=NNC(=S)N1CCCC1)c1ccccn1	/	/	/	-2.9%	/
COc1ccccc1NC(=O)C(CC=C(Cl)Cl)C(C)=O (stereo not given)	4.2%	-10.9%	11.1%	-5.9%	35.5µM*
CCOC(=O)c1ccc(-n2c(CN(CC)CC)nc3ccc([N+](=O)[O-])cc3c2=O)cc1	-0.6%	-49.7%	-6.6%	1.0%	11.2µM*
Cc1cc(C)n(-c2ccc(NN=C(C#N)C#N)cc2)n1	-9.0%	-24.2%	?	-8.3%	31.6µM*
c1ccc2[nH]c(-c3ccc4c(c3)OCO4)nc2c1	/	/	/	39.8µM*	/
Cc1ccc(CN2CCNC(=O)C2CC(=O)O)cc1 (stereo not given)	-7.6%	-0.6%	-27.0%	16.3%	35.5µM*
COc1nc(NC(C)C)nc(N(C#N)CN2C(=O)c3ccccc3S2(=O)=O)n1	-7.6%	-0.2%	10.7%	-3.7%	-35.3%
CCCc1cc(C(=O)Nc2ccc(C(C)=O)cc2)no1	-4.4%	44.7µM*	-3.7%	-20.0%	1.8%
Cc1cccc(N=C2c3cc([N+](=O)[O-])ccc3-c3c2cc([N+](=O)[O-])cc3[N+](=O)[O-])c1	/	/	/	22.4µM*	/
O=C(NCCc1ccccc1)C(=O)NCC(c1cccs1)S(=O)(=O)c1cccs1 (stereo not given)	-3.8%	/	/	/	?
N#CC12COC3(CCCCC3C1(C#N)C#N)OC2=N (stereo not given)	-0.4%	-8.2%	-28.4%	-4.4%	17.8µM*
C[C@](N)(Cc1ccc(O)cc1)C(=O)O	/	/	1.5%	/	/
COC(=O)C1=C(C)N(CCc2ccc(OC)c(OC)c2)C(=O)/C1=C\N(C)C	-1.7%	42.9%	-16.4%	-19.7%	7.94µM*
O=C(O)CCc1ccc(-c2ccc(F)cc2)n1CC1CCCO1 (stereo not given)	-0.4%	-13.6%	4.5%	-9.7%	?
Cc1cccc(Nc2nnc(SC(C)C(=O)NC3CC3)s2)c1 (stereo not given)	-23.5%	-22.1%	/	-11.4%	-0.6%
C=CCOc1c(Br)cc(CNc2ccc(NC(=O)C(C)C)c(OC)c2)cc1OCC	-7.1%	75.8%	8.89µM*	3.1%	-29.0%
CCN(CC)CCNC(=O)C(=O)Nc1cc2c3c(c1)CC(=O)N3CCC2	?	-6.9%	15.0%	-16.9%	10.1%
